Test results: PubChem BioAssay AID2018 (Sanford-Burnham Center for Chemical Genomics, 2009)
The whole screen tested about 1,200 compounds, of which about 600 (50%) were called active. The set was probably picked from earlier hits. This is one part of the list. Measured potencies and affinities stand elsewhere. Values without a mark were called inactive. No stated cut-off is given here; in the data, active means inhibition above about 42%; inactive means the rest.

molecular target: SUMO-conjugating enzyme UBC9 (Homo sapiens) (UniProt P63279); experiment: blockers of UBC9-mediated SUMO conjugation – biochemical, AlphaScreen, SUMOylation inhibitor project, confirmation (AID 2018); conditions: AlphaScreen in vitro SUMOylation assay; at 35 µM; hits give high values
Sequence (P63279 whole entry, looked up): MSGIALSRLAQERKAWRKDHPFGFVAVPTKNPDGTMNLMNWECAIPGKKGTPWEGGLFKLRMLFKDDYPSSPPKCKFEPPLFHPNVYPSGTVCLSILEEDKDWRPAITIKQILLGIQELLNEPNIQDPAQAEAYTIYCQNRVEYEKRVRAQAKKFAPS

Structure (SMILES) | inhibition
S=C(Nc1cccc(Cl)c1)Nc1ccc2cn[nH]c2c1 | 7.2%
COc1cccc(C(=O)Nc2cccc(C(=O)NC3=NN(c4c(Cl)cc(Cl)cc4Cl)C(=O)C3)c2)c1 | 101% (active)
C=CCn1c(N)c(C(=O)OC(C)(C)C)c2nc3ccccc3nc21 | 5.9%
CC1=NN(c2ccccc2)C(=O)/C1=C\c1cn(CCC#N)nc1-c1ccc(Cl)cc1 | 60.8% (active)
O=C(/C=C\c1ccco1)c1ccc(NC(=O)c2ccco2)cc1 | 56.4% (active)
O=C(CSc1ncccn1)NCc1ccc2c(c1)OCO2 | -9.4%
Cn1c(NNC(=O)c2c(F)cccc2F)cc(=O)n(C)c1=O | 42.1% (active)
CCOC(=O)N1CCN(C(=O)c2cccn3c(=O)c4cc(Br)ccc4nc23)CC1 | 4.2%
Cn1c(CNc2ccc(O)cc2)nc2ccccc21 | 16.9%
O=C(NCCc1ccccc1)c1ccc2nc(-c3ccco3)c(-c3ccco3)nc2c1 | 70.9% (active)
OCCNC(=S)Nc1ccc2nsnc2c1 | 54.8% (active)
COc1ccccc1CCNC(=O)CSc1ccc(-c2ccco2)nn1 | 19%
CCOC(=O)c1c(-c2ccccc2)oc2ccc(OC(C)C(=O)O)cc12 (configuration not stated) | -14%
COC(=O)c1cc2c(C)[nH]c(C)c2cc(C(=O)OC)c1=O | 13.6%
O=C(Nc1ccccc1)c1ccccc1CCc1ccccc1 | -9.6%
O=[N+]([O-])c1ccc(Cl)c(C2Nc3cccc4cccc(c34)N2)c1 | 30.6%
O=C(N/N=C/c1ccc(O)cc1O)C(=O)N/N=C/c1ccc(O)cc1O | 101% (active)
O=C1C=C(O)c2cccc(O)c2C1=O | 39.2%
NS(=O)(=O)c1ccc(-c2ccc(/C=C3\NC(=S)NC3=O)o2)cc1 | 70.9% (active)
Cc1c(O)ccc2c(CC(=O)N[C@@H](Cc3ccc(O)cc3)C(=O)O)cc(=O)oc12 | 16.9%
CC(=O)c1ccc(N2CCN(C(=O)c3cccs3)C(C)C2)c(F)c1 (configuration not stated) | 14.2%
O=c1c2ccccc2oc2cc(NCCCN3CCOCC3)ccc12 | -1.4%
O=C(Nc1ccccc1)Nc1ccno1 | -7.1%

Structure (SMILES) | inhibition
CCN(CC(=O)c1c(N)n(C)c(=O)n(C)c1=O)c1cccc2ccccc12 | -12.9%
CCOc1ccc(NC(=S)Nc2cccc3ccccc23)cc1 | 4.4%
N#Cc1c(N)nc2c(c1-c1ccc3c(c1)OCO3)CCc1ccccc1-2 | -58.5%
CCOC(=O)Cn1c2ccc(OC)cc2c2nc3ccccc3nc21 | 38.7%
O=C(CSc1nnc(-c2ccco2)c(-c2ccco2)n1)c1ccccc1 | 76.2% (active)
N#C/C(=C/c1ccc(-c2ccccc2)o1)c1nc(-c2cccs2)cs1 | -4.5%
N#CC1=C(N)Oc2n[nH]c(-c3cccs3)c2C1c1ccoc1 (configuration not stated) | 24.4%
S=c1[nH]nc(-c2cc(-c3ccco3)[nH]n2)n1-c1cccc2ccccc12 | 46.9% (active)
COC12NC(=O)N(C)C1(OC)C(=O)N(C)C(=O)N2C (configuration not stated) | -6.8%
Cc1ccccc1S(=O)(=O)Nc1nc2ccccc2nc1N1CCc2ccccc2C1 | -43.2%
CN(C)/C=N/c1nc2nccc(-c3cccc(Cl)c3)n2n1 | -11.7%
CC(C)(C)c1cnnn1-c1cccc([N+](=O)[O-])c1 | 5.8%
CC(C)c1ccc(NC(=S)Nc2cccc3ccccc23)cc1 | 24.3%
Cc1[nH]n(-c2ccccc2)c(=O)c1C(c1ccc(C(=O)O)cc1)c1c(C)[nH]n(-c2ccccc2)c1=O | 41.6%
N#CCCN(Cc1cccnc1)C(=S)NC1CC2C=CC1C2 (configuration not stated) | -4.1%
CCN(CC)C(=O)c1sc2nc(-c3ccncc3)[nH]c(=O)c2c1C | 0.7%
Cc1c(C(=O)O)c(C(=O)O)nc2ccc(N3CCOCC3)cc12 | -17.6%
CN(C)/C=C1/Oc2c(ccc3ccccc23)C1=O | -1.2%
COc1cc2c(C#N)c(N3CCN(c4ccccc4OC)CC3)nc(N)c2c(N)n1 | 19.7%
CC1=NN(c2ccc(Cl)cc2)C(=O)C1C(c1ccccc1O)c1c(C)[nH]n(-c2ccc(Cl)cc2)c1=O (configuration not stated) | 82.4% (active)
O=C1CC(c2ccco2)CC(O)=C1C=NCC1NCCc2ccccc21 (configuration not stated) | 18.6%
FC(F)(F)c1ccccc1NC(=S)Nc1cccc2cnccc12 | 18.9%
CC(=O)c1ccc(NC(=S)Nc2cccc3ccccc23)cc1 | 7.1%

Structure (SMILES) | inhibition
Cc1ccc(N=Nc2c(N)[nH]n3c(=O)cc(C)nc23)cc1 | 37.3%
COc1cc(C)c2c(c1C=O)Oc1c(c(C)c(O)c3c1C(O)OC3=O)OC2=O (configuration not stated) | 95% (active)
Oc1oc(-c2ccccc2)nc1C=Nc1cccc2ccccc12 | -77.5%
CC(Nc1cccc2ccccc12)C(=O)N/N=C/c1ccccn1 (configuration not stated) | -4.4%
Cn1c(-c2ccc(C=O)s2)nc2ccccc21 | 14.4%
Cc1ccc(NC(=O)CSc2nnc(-c3ccco3)c(-c3ccco3)n2)cc1 | 97.9% (active)
CN(C)C=Nc1ccc2nc3c(cc2c1)[nH]c1ccccc13 | 20.5%
COc1ccccc1NC(=O)Nc1ccnn1Cc1cccs1 | 16.5%
Cc1ccc(-n2nc(C)c3c2OC(N)=C(C#N)C3c2ccc(C)o2)cc1 (configuration not stated) | 81.4% (active)
O=c1c(=Nc2ccccc2O)c(=O)c2ccccc12 | 9.9%
COc1ccc(-n2nc3cc(C)c(N)c(Br)c3n2)cc1 | 18.3%
O=C(CCCN1C(=O)/C(=C/c2ccco2)SC1=S)Nc1ccccc1C(=O)O | 76.9% (active)
COc1ccc(C(=O)N2CCC(O)(c3ccc(F)cc3)CC2)cc1OC | -18.3%
Cc1ccc(N2CSC3=C(C#N)C(c4cccs4)CC(=O)N3C2)cc1 (configuration not stated) | 38.3%
Oc1cccc(C=NCc2ccccc2)c1O | 51.5% (active)
Cc1cc(=O)n2[nH]c(N)c(N=Nc3ccccc3F)c2n1 | 12.9%
CC(=O)c1sc2nc(-c3ccco3)ccc2c1N | 40%
CC(=O)Nc1cccc(NC(=S)Nc2cccc3ccccc23)c1 | 28.9%
Cc1cccc(NC(=O)CC2Nc3cccc4cccc(c34)NC2=O)c1 (configuration not stated) | 28.8%
CN1C(=O)N(C)c2ccc(C=O)c3cccc1c23 | 22.2%
N#Cc1c(N)n(CCOC(=O)c2ccc(Cl)cc2)c2nc3ccccc3nc12 | -17.7%
